Here are results for 25 molecules from article PMC12136788.

Positions count from the first letter of the chain named. In all, about 5,800 sequences were measured (“enrichment r”: median about 0.54, highest 2% from about 16 on). The sample holds the highest values, similar sequences and a random draw of the others, so the mix is not that of the screen.

B1: ENSG00000150403:stop:overlap|stop_codon|ENSG00000150403|stop_codon|NA|stop_codon (ssRNA)
RNA: GGGAGUUCUACAGUCCGACGAUCUGUCCAGGUUCCUCAUGGGCAGUGCUCGGGGUGACAAAGAAGGCAACAGAACAGCCCUCUAGCAGAGCGUCAGUGCAGUCGUGUUAUCCCGGCUUUUACAGAAUAUUCUUGUCCUAUUUUCAACAGAGGAUUGAGCAUCA
B2: chr1:37566712:37566813:+|3pUTR|ENSG00000163879|unk|FALSE|unique (ssRNA)
RNA: GGGAGUUCUACAGUCCGACGAUCGCUUUAUUUCCCUAGCACUGGUGAAGGGCUUCAACUGUCAAACCUCAGAACAAAUGCAUUAGGGCCUUAGAAAUGUCAAUGGGGCAGGAAGAAAACACAAUUUCUAACUGCCUGUUUUUGCAACAGAGGAUUGAGCAUCA
B3: chr16:16142165:16142266:+|3pUTR|ENSG00000103222|msi1|total|mutant (ssRNA)
RNA: GGGAGUUCUACAGUCCGACGAUCAUUGAUGUGGGGUAAAUAUUAAGGAGAUGGCCUCAUGGGAAUUUGACCUUGACCCGAAACCGAGACUGAGAGUGAGCAACCAGCUGGAAGGUACUAUGCCAGUCCCCGCAGAAAAAUGUGCAACAGAGGAUUGAGCAUCA
B4: chr20:4701031:4701132:+|3pUTR|ENSG00000171867|msi1|total|mutant (ssRNA)
RNA: GGGAGUUCUACAGUCCGACGAUCCACCGUUUCUGUAAUUGGCUUUUGAAUCAAAGAACCGGGAGACAAUCUAAAAAAUAUCUCCGGUUGGAGAUGACAGAAAUAUGAUUGAUUUGAAGUGGAAAAAGAAAUUCUGUUAAUGUUCAACAGAGGAUUGAGCAUCA
B5: chr19:21059139:21059240:+|3pUTR|ENSG00000118620|unk|total|mutant (ssRNA)
RNA: GGGAGUUCUACAGUCCGACGAUCGUAAAAAUGAAAAUAUUUAAUCCAAAAUUAAGUCUAUGUAAAUAUCAGAGAAUUUACUGCCGAAAUAUAUAAGGCACUGAGACUUCAGAUAUUAUACUAAAUCAGAGUGCUGAGUACCGACAACAGAGGAUUGAGCAUCA
B6: chr17:42200006:42200107:-|3pUTR|ENSG00000173757|unk|total|mutant (ssRNA)
RNA: GGGAGUUCUACAGUCCGACGAUCAAGCUGCCGUUUGCCUUGGCUUGGUUUCAUACACUGAUUUAUUUUUCUAUGCCAGGCAGCCGAGUCUCUCUGCCUCUGAGGAGCAGGCUACCCGCAUCCCACUCAGCCCCUCCCUACCCCCAACAGAGGAUUGAGCAUCA
B7: chr20:3582170:3582271:+|CDS|ENSG00000088812|msi1|FALSE|bound_elsewhere (ssRNA)
RNA: GGGAGUUCUACAGUCCGACGAUCGGCCUUCGGAAGAUCAAUGUGUCCUACUGGUGCUGGGAAGAUAUGUCCCCAUUUACAAAUAGUUUACUACAGUGGAUGCCGUCUGAGCCCAGUGAUGCUGGAUUCUGUGGAAUUUUAUCACAACAGAGGAUUGAGCAUCA
B8: chr3:10101824:10101929:+|3pUTR|ENSG00000144554|unk|total|mutant (ssRNA)
RNA: GGGAGUUCUACAGUCCGACGAUCAAAAUCUCUGAGUCAUGAUUCUGGACUUUGGGAGCCCGUUUUGAAACUCUGAUUUAUUGCCGAACUCCGGCUUGUACCAAUUUUACAAAUAAAUUCUGUUCUAAGUUCUGCCUCAGUUGCCAACAGAGGAUUGAGCAUCA
B9: ENSG00000166086:stop:overlap|stop_codon|ENSG00000166086|stop_codon|NA|stop_codon (ssRNA)
RNA: GGGAGUUCUACAGUCCGACGAUCUCCUGCUGCUGCUUUUCAGGGAGUCAAGUCUAGUCUGCUUUCCAAGGCUGCAUUCUAAGUAGUGAAGCCUCAACUUCAUAUUUACCUAAAGCAGGACACCACACUCUUCCCCUGGCAGCCCAACAGAGGAUUGAGCAUCA
B10: chr1:173734013:173734119:+|CDS|ENSG00000076321|unk|FALSE|unique (ssRNA)
RNA: GGGAGUUCUACAGUCCGACGAUCCAUUGACGAGAGGGCUAUGGAAUUACUGAUUGACUUUGCGUAUACCUCCCAGAUAACAGUAGAAGAGGGCAAUGUUCAGACUCUUCUGCCAGCUGCUUGCCUCCUCCAGCUGGCAGAAAUCAACAGAGGAUUGAGCAUCA
B11: chr10:73251842:73251943:-|CDS|ENSG00000182180|msi1|FALSE|unique (ssRNA)
RNA: GGGAGUUCUACAGUCCGACGAUCUCGGCCGUUCUACCGCAUUGUGGCUGCUCACAACAAGUGUCCCAGGGAUGGCCGUUUCGUAGAGCAGCUGGGCUCCUAUGAUCCAUUGCCCAACAGUCAUGGAGAAAAACUCGUUGCCCUCAACAGAGGAUUGAGCAUCA
B12: chr7:44121865:44121972:-|CDS|ENSG00000106628|unk|FALSE|unique (ssRNA)
RNA: GGGAGUUCUACAGUCCGACGAUCGUGCCAGUGGCAACCUACACCAACUCCUCACAACCCUUCCGGCUAGGAGAGCGCAGCUUUAGCCGGCAGUAUGCCCACAUUUAUGCCACCCGCCUCAUCCAAAUGAGACCCUUCCUGGAGCAACAGAGGAUUGAGCAUCA
B13: chr6:31137533:31137950:-|three_prime_utr|ENSG00000204538|control|control|control (ssRNA)
RNA: GGGAGUUCUACAGUCCGACGAUCGCAUCUCCAGGCACCCACGCCCUCUCCACCCUCUGAUUCCCCGUGAAUUCUUCCCAAUUUAGCCUGUCUCCUUAAACCUCUUCCUCAUUCCCUCGGUUUUAUUCUGAACCCGUAAGGUGGCAACAGAGGAUUGAGCAUCA
B14: chr13:110149936:110150037:-|3pUTR|ENSG00000187498|msi1|total|mutant (ssRNA)
RNA: GGGAGUUCUACAGUCCGACGAUCUUCUUGUAUUAUAAUUAAUUUUCUACCCCCAGAGAUAAAUGUUUGUUUAUAUCACUGUCCCGCUGUUUCAAAAUUCCGGUCCCUUGGUCUGUACAAAUAACCGCAAUGUAAAAAUGGUUUCAACAGAGGAUUGAGCAUCA
B15: chr6:57184343:57184440:+|3pUTR|ENSG00000112208|msi1_unk|FALSE|overlapping (ssRNA)
RNA: GGGAGUUCUACAGUCCGACGAUCUCUUCAGUUUUGUGAAUAACAAAACUAGCAAUAUUUUAAUUAUCUAUCUAGAGAUUUUUUAGAUUGAAUUCUUGUCUUGUACUAGGAUCUAGCAUAUUUCACUAUUCUGUGGAUGAAUACCAACAGAGGAUUGAGCAUCA
B16: chr9:76611375:76614569:-|three_prime_utr|ENSG00000106772|control|control|control (ssRNA)
RNA: GGGAGUUCUACAGUCCGACGAUCAUGUUACCUUUUUCCACUUUGCACUACCUGGUGCCAUUCUAAAUUUCUAAGGGGAAAAAUAGAAAGUUUGUUUACUCUUAAGAUAUUUUAUGAAAUUGUGUGUACUUUCCUAUUUUGCCACAACAGAGGAUUGAGCAUCA
B17: ENSG00000136451:be:win_2551|3pUTR|ENSG00000136451|bound_else_gene|NA|bound_elsewhere_windowed (ssRNA)
RNA: GGGAGUUCUACAGUCCGACGAUCUCACUAGAGUUUAUGUCUUAUAUUAAAUUGUAUACAGUUUUUAUUCUAACCACUAACUAGGUAGUGUAUGCCCCUUCAGAACAUGCAGAGUGUAUCUUUUUUUAAAUUUCUCCUUCCGUUCAACAGAGGAUUGAGCAUCA
B18: chr13:110149936:110150037:-|3pUTR|ENSG00000187498|msi1|FALSE|unique (ssRNA)
RNA: B14 RNA with C83U, C84A, C99U, C100A, C124U, C125A
B19: ENSG00000070961:be:win_251|CDS|ENSG00000070961|bound_else_gene|NA|bound_elsewhere_windowed (ssRNA)
RNA: GGGAGUUCUACAGUCCGACGAUCUGUUUGGAAAGAAUUUUAUACCUCCUAAAAAGCCAAAAACCUUUCUUCAAUUAGUAUGGGAAGCAUUACAAGAUGUCACUUUAAUUAUAUUAGAAAUUGCAGCCAUAGUAUCAUUGGGCCCAACAGAGGAUUGAGCAUCA
B20: chr12:89642165:89642281:-|CDS|ENSG00000070961|unk|FALSE|bound_elsewhere (ssRNA)
RNA: GGGAGUUCUACAGUCCGACGAUCGCCAAAAACCUUUCUUCAAUUAGUAUGGGAAGCAUUACAAGAUGUCACUUUAAUUAUAUUAGAAAUUGCAGCCAUAGUAUCAUUGGGCCUUUCUUUUUAUCAGCCUCCAGAAGGGGAUAACAACAGAGGAUUGAGCAUCA
B21: chr1:214663888:214664008:+|3pUTR|ENSG00000117724|msi1|FALSE|bound_elsewhere (ssRNA)
RNA: GGGAGUUCUACAGUCCGACGAUCAGGAGAAAACAAUUCCUUAGAAGUCUUAAAUAUAUUGUACUCUUUAGAUCUCCCAUGUGUAGGUAUUGAAAAAGUUUGGAAGCACUGAUCACCUGUUAGCAUUGCCAUUCCUCUACUGCACAACAGAGGAUUGAGCAUCA
B22: ENSG00000070961:be:win_301|CDS|ENSG00000070961|bound_else_gene|NA|bound_elsewhere_windowed (ssRNA)
RNA: GGGAGUUCUACAGUCCGACGAUCUUAGUAUGGGAAGCAUUACAAGAUGUCACUUUAAUUAUAUUAGAAAUUGCAGCCAUAGUAUCAUUGGGCCUUUCUUUUUAUCAGCCUCCAGAAGGGGAUAAUGCACUUUGUGGAGAAGUUCAACAGAGGAUUGAGCAUCA
B23: chr1:214663888:214664008:+|3pUTR|ENSG00000117724|msi1|total|mutant (ssRNA)
RNA: B21 RNA with U41C, A42C, U68C, A69C, U83C, A84C, U120C, A121C
B24: ENSG00000136451:be:win_2451|3pUTR|ENSG00000136451|bound_else_gene|NA|bound_elsewhere_windowed (ssRNA)
RNA: GGGAGUUCUACAGUCCGACGAUCUUUAAAUUGGAAGACGCUGGAGGCACUGGGAUGUGAUAUGCCCCUCUCUCUCCCAAUCAGAGCCUGUUGAUAUUACAACAGGGACAGAUGUGUUAGUUGCUCACUAGAGUUUAUGUCUUACAACAGAGGAUUGAGCAUCA
B25: ENSG00000136451:be:win_2501|3pUTR|ENSG00000136451|bound_else_gene|NA|bound_elsewhere_windowed (ssRNA)
RNA: GGGAGUUCUACAGUCCGACGAUCUCCCAAUCAGAGCCUGUUGAUAUUACAACAGGGACAGAUGUGUUAGUUGCUCACUAGAGUUUAUGUCUUAUAUUAAAUUGUAUACAGUUUUUAUUCUAACCACUAACUAGGUAGUGUAUGCAACAGAGGAUUGAGCAUCA

The target in this assay is MSI1 full-length (mouse, UniProt Q61474 1-362). The assay can be described thus: nsRBNS (natural sequence RNA bind-n-seq); RBNS binding buffer (assumed for nsRBNS): 25 mM Tris pH 7.5, 150 mM KCl, 3 mM MgCl2, 0.01% Triton X-100, 500 ug/ml BSA, 20 U/ml SUPERase-In, 4 C; UNK is unkempt and MSI1 is Musashi-1; names of the RNAs are library labels; protein concentration not given here; high values mean tight binding.
MSI1 full-length, sequence (Q61474 whole entry): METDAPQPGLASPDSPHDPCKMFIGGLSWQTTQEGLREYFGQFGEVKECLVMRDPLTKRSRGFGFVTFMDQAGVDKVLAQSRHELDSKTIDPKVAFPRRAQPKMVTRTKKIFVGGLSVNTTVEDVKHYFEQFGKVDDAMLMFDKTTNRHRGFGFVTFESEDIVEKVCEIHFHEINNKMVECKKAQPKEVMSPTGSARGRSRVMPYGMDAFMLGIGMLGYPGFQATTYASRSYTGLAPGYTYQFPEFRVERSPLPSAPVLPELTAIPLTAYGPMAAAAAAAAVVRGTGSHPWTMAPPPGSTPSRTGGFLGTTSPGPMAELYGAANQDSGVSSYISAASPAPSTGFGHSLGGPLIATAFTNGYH
The molecule B1 returned a binding signal of 0.829 enrichment R.
With B2 the figure was 0.39 enrichment R; with B3, 0.411 enrichment R; with B4, 0.277 enrichment R.
With B5 the figure was 4.16 enrichment R.
With B6 the figure was 0.705 enrichment R; with B7, 0.86 enrichment R; with B8, 0.338 enrichment R.
For B9, the binding signal was 0.461 enrichment R.
Then B10, with 1.23 enrichment R; and B11, with 0.318 enrichment R; and B12, with 0.629 enrichment R.
With B13 the figure was 0.944 enrichment R.
Then B14, with 3.28 enrichment R; and B15, with 4.43 enrichment R.
B16: the binding signal came out at 1.45 enrichment R.
Then B17, with 10.4 enrichment R; and B18, with 30.3 enrichment R; and B19, with 17.2 enrichment R.
Then B20, with 9.09 enrichment R; and B21, with 16.4 enrichment R.
With B22 the figure was 9.77 enrichment R; with B23, 0.406 enrichment R.
B24: the binding signal turned out to be 1.47 enrichment R.
Then B25, with 25.2 enrichment R.
